# Results as given in PubChem BioAssay (Tox21).
# Values joined by “and” are separate entries in the source; they are usually repeats but may differ in a detail not shown here. Identical values can stand only once. Records with an inconclusive call do not appear. A call without a number means that no potency is given here. The source holds several records for some structures; these can differ, active in one and inactive in another. Active and inactive are the calls of the source. Unless noted, calls follow the shape of the dose curve; as a rule, active = well fitted curve in the direction sought with a large enough effect in the repeat runs; inconclusive = weak or mixed curves; inactive = no such curve, though single readings can be large; an effect the other way counts as inactive or inconclusive.
# Tests used:
# [1] = qHTS assay to identify small molecule antagonists of the retinoid acid receptor (RAR) signaling pathway - cell viability counter screen (AID 1159551); also: nearly all actives have a fitted effect of over 35% in size; also: potency is read from the fitted curve at half-maximal effect
# How it was run: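 Following overnight attachment, C3RL4 reporter cells received DMSO-dissolved compounds and then retinol (1 uM final). Six hours later at 37 C, ATP content was measured by CellTiter-Glo luminescence.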
# [2] = qHTS assay to identify small molecule antagonists of the retinoic acid receptor (RAR) signaling pathway (AID 1159552; also: nearly all actives have a fitted effect of over 50% in size; also: potency is read from the fitted curve at half-maximal effect)
# How it was run: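 Quantitative HTS in C3RL4 RARE-luciferase reporter cells. Compounds were added with 1 uM (final) retinol; luminescence was read after 6 hr.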
# [3] = qHTS assay to identify small molecule agonists of the retinoic acid receptor (RAR) signaling pathway (AID 1159553)
# How it was run: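 Cell line C3RL4, RARE luciferase reporter. Treatment: compounds in DMSO, 6 hr, 37 C, 5% CO2, after overnight plating. Detection: luminescence, 30 min RT after reagent.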
# [4] = qHTS assay to identify small molecule antagonists of the estrogen related receptor (ERR) signaling pathway from Tox21 library - cell viability counter screen (AID 1224834); also: nearly all actives have a fitted effect of over 30% in size; also: potency is read from the fitted curve at half-maximal effect
# How it was run: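 Viability readout (CellTiter-Fluor fluorescence, 30 min at 37 C) multiplexed with the ERR assay; cells treated 17.5 h at 37 C with compounds delivered in DMSO.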
# [5] = molecular target: Luciferin 4-monooxygenase (Photinus pyralis) (UniProt P08659); experiment: qHTS assay to identify small molecule inhibitors of firefly luciferase (AID 1224835); also: series mostly up to about 120 µM; nearly all actives have a fitted effect of over 25% in size
# Luciferin 4-monooxygenase (Photinus pyralis), sequence (P08659 whole entry, looked up): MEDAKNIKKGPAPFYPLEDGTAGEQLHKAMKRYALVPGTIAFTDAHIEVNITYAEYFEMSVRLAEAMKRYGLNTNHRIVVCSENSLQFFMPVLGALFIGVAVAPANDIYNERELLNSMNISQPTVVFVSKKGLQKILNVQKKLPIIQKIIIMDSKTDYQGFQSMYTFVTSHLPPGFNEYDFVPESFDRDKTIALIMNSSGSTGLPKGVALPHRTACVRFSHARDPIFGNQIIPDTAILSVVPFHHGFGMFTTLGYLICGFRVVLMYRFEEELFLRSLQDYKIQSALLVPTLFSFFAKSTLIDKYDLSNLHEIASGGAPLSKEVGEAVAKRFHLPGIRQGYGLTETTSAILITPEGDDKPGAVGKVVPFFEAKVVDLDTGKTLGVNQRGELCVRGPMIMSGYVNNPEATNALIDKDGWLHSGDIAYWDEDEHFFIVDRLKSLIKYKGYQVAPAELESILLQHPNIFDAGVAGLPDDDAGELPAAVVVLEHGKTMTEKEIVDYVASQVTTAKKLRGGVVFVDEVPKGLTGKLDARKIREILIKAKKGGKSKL
# How it was run: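 Inhibition of purified Photinus luciferase is measured by luminescence. Substrate levels (D-luciferin, ATP) sit at their KM values. Each compound is tested in a concentration series.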
# [6] = qHTS assay to identify small molecule agonists of the constitutive androstane receptor (CAR) signaling pathway - cell viability counter screen (AID 1224836); also: nearly all actives have a fitted effect of over 45% in size; also: potency is read from the fitted curve at half-maximal effect
# How it was run: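 Counter screen multiplexed with the CAR reporter readout: HepG2 cells co-transfected with hCAR and the CYP2B6-2.2kb construct receive a 15-concentration compound series and 0.75 uM PK11195 (final), then CellTiter-Fluor fluorescence is read after 23 h.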
# [7] = qHTS assay to identify small molecule antagonists of the constitutive androstane receptor (CAR) signaling pathway - cell viability counter screen (AID 1224837); also: nearly all actives have a fitted effect of over 45% in size; also: potency is read from the fitted curve at half-maximal effect
# How it was run: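 Fluorescence from CellTiter-Fluor served as the viability signal. Human hepatoma HepG2 cells stably bearing hCAR and CYP2B6-2.2kb received compound plus CITCO (50 nM final) for 23 hr.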
# [8] = molecular target: Nuclear receptor subfamily 1 group I member 3 (Homo sapiens) (UniProt Q14994); experiment: qHTS assay to identify small molecule agonists of the constitutive androstane receptor (CAR) signaling pathway (AID 1224839); also: nearly all actives have a fitted effect of over 15% in size; also: potency is read from the fitted curve at half-maximal effect
# Nuclear receptor subfamily 1 group I member 3 (Homo sapiens), sequence (Q14994 whole entry, looked up): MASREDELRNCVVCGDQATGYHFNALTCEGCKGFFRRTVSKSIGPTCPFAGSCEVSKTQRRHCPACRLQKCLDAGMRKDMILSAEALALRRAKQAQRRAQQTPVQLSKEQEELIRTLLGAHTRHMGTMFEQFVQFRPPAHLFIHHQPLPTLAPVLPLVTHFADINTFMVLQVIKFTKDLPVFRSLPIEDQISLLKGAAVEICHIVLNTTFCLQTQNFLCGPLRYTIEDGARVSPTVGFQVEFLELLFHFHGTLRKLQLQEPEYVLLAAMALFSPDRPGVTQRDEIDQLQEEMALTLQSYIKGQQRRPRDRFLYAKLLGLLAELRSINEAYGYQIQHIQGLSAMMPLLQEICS
# How it was run: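 A 15-concentration quantitative screen uses HepG2 cells co-transfected stably with human CAR and CYP2B6-2.2kb reporter. Treatment lasts 24 h with 0.75 uM PK11195 final present; ONE-Glo luminescence is the signal.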
# [9] = qHTS assay to identify small molecule antagonists of the estrogen related receptor signaling pathway with the pleiotropic PPARgamma coactivator (PGC) from Tox21 10K library - cell viability counter screen (AID 1224840; active = well fitted cell-killing curve with a large enough effect in the repeat runs, not every such curve was filed as active; also: nearly all actives have a fitted effect of over 40% in size; also: potency is read from the fitted curve at half-maximal effect)
# How it was run: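 Compounds in DMSO, alongside positive and negative controls, were pinned onto PGC/ERR cells (2,000 per well). Exposure lasted 17.5 hours at 37 C, followed by a 30-minute CellTiter-Fluor incubation and fluorescence reading.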
# [10] = molecular target: Thyrotropin receptor (Homo sapiens) (UniProt P16473); experiment: qHTS assay to identify small molecule agonists of the thyroid stimulating hormone receptor (TSHR) signaling pathway (AID 1224843; calls by dose curve; also: nearly all actives have a fitted effect of over 45% in size; also: potency is read from the fitted curve at half-maximal effect)
# Thyrotropin receptor (Homo sapiens), sequence (P16473 whole entry, looked up): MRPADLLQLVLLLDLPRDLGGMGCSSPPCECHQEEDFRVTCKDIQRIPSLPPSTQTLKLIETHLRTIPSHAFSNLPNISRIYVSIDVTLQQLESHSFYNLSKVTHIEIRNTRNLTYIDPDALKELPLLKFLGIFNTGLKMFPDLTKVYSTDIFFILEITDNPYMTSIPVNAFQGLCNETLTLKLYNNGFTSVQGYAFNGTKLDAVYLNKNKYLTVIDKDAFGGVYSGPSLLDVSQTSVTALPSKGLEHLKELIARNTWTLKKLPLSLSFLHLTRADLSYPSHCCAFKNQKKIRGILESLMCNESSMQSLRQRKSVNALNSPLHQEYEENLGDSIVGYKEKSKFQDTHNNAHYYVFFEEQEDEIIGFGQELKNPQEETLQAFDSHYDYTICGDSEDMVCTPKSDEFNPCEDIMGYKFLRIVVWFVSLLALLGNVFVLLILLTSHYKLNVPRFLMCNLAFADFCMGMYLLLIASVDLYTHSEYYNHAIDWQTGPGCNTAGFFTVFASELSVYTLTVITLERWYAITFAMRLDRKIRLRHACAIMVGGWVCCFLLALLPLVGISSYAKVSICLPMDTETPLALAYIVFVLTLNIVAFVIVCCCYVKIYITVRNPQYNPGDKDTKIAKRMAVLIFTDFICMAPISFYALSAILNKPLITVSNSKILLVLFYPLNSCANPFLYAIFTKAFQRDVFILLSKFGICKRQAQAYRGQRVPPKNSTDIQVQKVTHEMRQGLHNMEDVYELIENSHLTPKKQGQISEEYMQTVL
# How it was run: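 HEK293 cells stably bearing the thyrotropin receptor were plated at 800 cells/well and challenged with compound (30 min, RT). Accumulated cAMP was quantified via cAMP-d2 competing for cryptate-tagged antibody.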
# [11] = molecular target: Nuclear receptor subfamily 1 group I member 3 (Homo sapiens) (UniProt Q14994); experiment: qHTS assay to identify small molecule antagonists of the constitutive androstane receptor (CAR) signaling pathway (AID 1224838);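 also: HepG2 cells stably expressing hCAR with CYP2B6 luciferase reporter stimulated by CITCO; nearly all actives have a fitted effect of over 40% in size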; also: potency is read from the fitted curve at half-maximal effect
# How it was run: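 Quantitative HTS in double-stable HepG2-CYP2B6-hCAR cells. After 4 h plating, cells get compound (15 concentrations) and CITCO at 50 nM final, incubate 24 h at 37 C, then ONE-Glo luminescence is read.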
# [12] = qHTS assay to identify small molecule antagonists of the estrogen related receptor signaling pathway with the pleiotropic PPARgamma coactivator (PGC) from Tox21 10K library (AID 1224841; call rule not given here; also: actives are mostly falling curves and most rising ones were filed inactive; nearly all actives have a fitted effect of over 50% in size; also: potency is read from the fitted curve at half-maximal effect)
# How it was run: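 Compound exposure ran 18 hours at 37 C in PGC/ERR cells (2,000/well) that had first rested 6 hours in a 37 C/5% CO2 incubator. Luciferase activity was then detected with One-Glo after a 30-minute room-temperature step.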
# [13] = qHTS assay to identify small molecule agonists of the estrogen related receptor signaling pathway with the pleiotropic PPARgamma coactivator (PGC) from Tox21 10K library (AID 1224842); also: nearly all actives have a fitted effect of over 15% in size; also: potency is read from the fitted curve at half-maximal effect
# How it was run: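 Luminescence from One-Glo (30 min, room temperature) measured after PGC/ERR cells had 18 h at 37 C with pinned compound (23 nL in DMSO). Cells had been seeded at 2,000 per well and pre-incubated 6 h.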
Compound,Potency [1],Potency [2],Potency [3],Potency [4],Potency [5],Potency [6],Potency [7],Potency [8],Potency [9],Potency [10],Potency [11],Potency [12],Potency [13]
CCCCC#N,inactive,inactive,inactive,inactive,inactive,inactive,inactive,inactive,inactive,inactive,–,–,–
O=CC=O,–,inactive,inactive,inactive,inactive,inactive,inactive,inactive,inactive,inactive,inactive,–,–
CC(C)(C)c1ccc(CCOc2ncnc3ccccc23)cc1,inactive,inactive,inactive,inactive,inactive,inactive,inactive,–,inactive,inactive,–,–,–
CCCSP(=S)(OCC)Oc1ccc(SC)cc1 (centres undefined),inactive,inactive,–,inactive,inactive,inactive,inactive,–,inactive,19.3 µM (active),inactive,inactive,inactive
CCCC[P+](CC)(CCCC)CCCC (tested in a mixture with another compound),inactive,–,–,inactive,inactive,inactive,inactive,–,inactive,inactive,–,–,–
C#C[C@]1(O)CC[C@H]2[C@@H]3CCC4=CC(=O)CCC4=C3C=C[C@@]21CC,inactive,9.44 µM (active),–,21.1 µM (active),inactive,inactive,inactive,inactive,inactive,–,inactive,–,–
CCCCC1C(=O)NC(=O)N(C2CCCCC2)C1=O (centres undefined),–,inactive,inactive,inactive,inactive,inactive,inactive,inactive,inactive,–,–,–,–
CCCCCCCCCCCCN(C)C,inactive,inactive,inactive,inactive,inactive,inactive,inactive,inactive,inactive,inactive,–,inactive,inactive
O=[N+]([O-])/C=C/c1ccccc1,–,–,–,19.6 µM (active),–,27.8 µM (active) and 24.3 µM (active),30.6 µM (active),inactive,15.6 µM (active) and 24.3 µM (active),inactive,24.7 µM (active) and 24.3 µM (active),inactive,9.85 µM (active) and 13.7 µM (active)
CCC(C)(C)c1ccc(O)c(C(C)(C)CC)c1,53.9 µM (active) and 30.6 µM (active),24.3 µM (active),–,48 µM (active),inactive,60.4 µM (active),–,inactive,53.9 µM (active) and inactive,13.5 µM (active) and 24.3 µM (active),60.4 µM (active),60.4 µM (active) and inactive,inactive
CCCN(CCOc1c(Cl)cc(Cl)cc1Cl)C(=O)n1ccnc1,inactive,inactive,inactive,–,inactive,inactive,–,54.5 µM (active),–,–,inactive,55.6 µM (active) and 27.3 µM (active),inactive
O=C(O)C(F)(F)C(F)(F)C(F)(F)C(F)(F)C(F)(F)C(F)(F)C(F)(F)C(F)(F)F,–,–,inactive,inactive,–,inactive,inactive,–,inactive,inactive,–,–,–
O=C(O)COc1cc(Cl)c(Cl)cc1Cl,inactive,inactive,inactive,inactive,inactive,inactive,inactive,–,inactive,inactive,–,inactive,inactive
CCC1(CC)C(=O)NC(=O)NC1=O,–,inactive,inactive,inactive,inactive,inactive,inactive,–,inactive,–,inactive,–,–
CC(C)(C)NCC(O)c1cc(Cl)c(N)c(C(F)(F)F)c1 (centres undefined),inactive,inactive,inactive,–,inactive,–,–,inactive,inactive,0.0021 µM (active),–,inactive,inactive
O=C(O)C(Cl)(Cl)Br,–,inactive,inactive,inactive,inactive,inactive,inactive,inactive,inactive,inactive,–,–,–
Oc1cccc(Cl)c1,–,–,–,inactive,inactive,inactive,inactive,–,inactive,inactive,–,inactive,inactive
CCC(=O)O[C@@H]1C=C2CCC3C(CCC4(C)C3CC[C@@H]4OC(=O)CC)C2CC1 (some centres undefined),inactive,–,–,inactive,inactive,inactive,inactive,–,inactive,inactive,–,–,–
CCNC(=O)NC(=O)/C(C#N)=N/OC,–,–,inactive,inactive,inactive,inactive,inactive,inactive,inactive,inactive,inactive,inactive,inactive
